Bioassay records (PubChem)
The entries come from a sample that favours hits as a whole.
APEX1 inh = APE1 (human) endonuclease inhibition. 350,000 tested, 0.35% active. P27695. AID 2517. recombinant APE1, TAMRA/BHQ-2 abasic DNA cleavage fluorescence. Potency, µM (series often up to 65.8 µM), for the others: top-dose activity change, negative = inhibition, hits mostly inhibitors;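 note: plate controls were vehicle for no effect and reference inhibitor for full effect; nearly all actives have a fitted effect of over 55% in size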
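Activity was derived from the fluorescence gain between first and third kinetic reads (60 s intervals, ex 525/em 598 nm) after 50 nM THF-abasic TAMRA/BHQ-2 duplex was added to 0.75 nM APE1 preincubated 15 min with compound.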
RECQ1 helicase = RECQ1 (human) helicase inhibition | P46063 | RECQ1 DNA unwinding, red fluorescence kinetic read | Potency, µM (highest dose often 57.3 µM), for inactives: at the highest dose activity, negative = inhibition, hits mostly inhibitors | 240,000 tested, 0.54% active;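 note: plate controls were vehicle for no effect and no enzyme for full effect; nearly all actives have a fitted effect of over 30% in size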
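RECQ1T1 50 nM; forked duplex (20 bp + 30-nt ss tails) 200 nM, ATP 2 mM final; pH 8.0, 2 mM MgCl2, 2.5 ug/ml poly(dI-dC); 15 min compound preincubation; discontinuous kinetic read over 2 h at RT.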
KAT2A inh = blocks human GCN5L2 histone acetyltransferase; Q92830; GCN5L2 HAT assay, ThioGlo1 CoA-SH fluorescence; Potency, µM (titrated, usually from 58.9 µM), inactives show at the top dose activity change, negative = inhibition, most hits filed as inhibitors; 390,000 tested, 0.21% active; AID 504327
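Enzyme at 20nM final was mixed with library compounds for 15 min at room temperature. Peptide H3(1-25) at 75uM, acetyl-CoA at 70uM and ThioGlo1 at 50uM were then added. Plates were read immediately and after 20 min (Ex340nm/Em540nm).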
TDP1 inh = TDP1 (human) enzyme inhibition. recombinant TDP1, AlphaScreen DNA substrate cleavage. Potency, µM (doses to about 130 µM), for the others: at the top dose activity change, negative = inhibition, hits mostly inhibitors. 350,000 tested, 0.28% active; note: nearly all actives have a fitted effect of over 40% in size
Target sequence (Q9NUW8 whole entry, looked up): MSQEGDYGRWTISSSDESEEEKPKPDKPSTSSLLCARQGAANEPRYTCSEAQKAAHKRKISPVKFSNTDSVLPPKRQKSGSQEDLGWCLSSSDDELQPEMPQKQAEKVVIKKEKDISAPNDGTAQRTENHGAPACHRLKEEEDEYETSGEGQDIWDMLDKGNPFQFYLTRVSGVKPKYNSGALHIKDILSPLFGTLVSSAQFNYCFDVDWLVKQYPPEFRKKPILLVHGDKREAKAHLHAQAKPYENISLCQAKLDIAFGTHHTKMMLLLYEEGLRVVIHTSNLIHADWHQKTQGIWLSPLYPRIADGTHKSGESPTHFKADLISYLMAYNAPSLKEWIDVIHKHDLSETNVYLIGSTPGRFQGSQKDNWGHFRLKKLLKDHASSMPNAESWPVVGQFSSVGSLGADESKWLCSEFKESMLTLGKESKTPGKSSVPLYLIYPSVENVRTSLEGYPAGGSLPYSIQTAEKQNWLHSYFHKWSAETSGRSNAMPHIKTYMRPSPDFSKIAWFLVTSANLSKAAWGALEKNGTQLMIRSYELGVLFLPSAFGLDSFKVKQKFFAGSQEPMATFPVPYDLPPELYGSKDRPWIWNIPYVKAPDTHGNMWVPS
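Compounds were preincubated with Tdp1 (1 nM final) for 15 min at room temperature before substrate (15 nM final) started a 5 min reaction; beads (10 ug/ml final) were then added for 10 min before AlphaScreen detection.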
BLM inh = Bloom syndrome helicase (human) inhibition; P54132; Potency, µM (highest dose often 56.1 µM), for the others: at the top dose activity change, negative = inhibition, hits mostly inhibitors; recombinant BLM DNA unwinding, fluorescence dequenching; AID 2528; 350,000 tested, 0.2% active;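 note: plate controls were vehicle for no effect and no enzyme for full effect; nearly all actives have a fitted effect of over 35% in size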
JMJD2E inh = JMJD2E (human) inhibition. JMJD2E catalytic domain, FDH-coupled NADH fluorescence (FDH is formaldehyde dehydrogenase). Potency, µM (titrated, usually from 57.1 µM), without a hit: top-dose activity change, negative = inhibition, usual class: inhibitors. 230,000 tested, 1.6% active. B2RXH2. AID 2147; active = well fitted inhibition curve with a large enough effect, not every such curve was filed as active; inconclusive = small, poorly fitted or top-dose-only effect, or another doubt; inactive = no such curve, though single readings can be large or run the other way;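 note: 0% = wells with enzyme and -100% = buffer wells without enzyme; nearly all actives have a fitted effect of over 50% in size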
* marks the source's active call; other numbers are inactive results; i = inactive; u = inconclusive; x = no result shown; ! = a repeat was not active; [ ] = another dose, or the depositor's remark. Unless noted, calls come from the whole dose curve; as a rule, active = well fitted curve in the direction sought with a large enough effect; inconclusive = small, poorly fitted or top-dose-only effect, or another doubt; inactive = no such curve, though single readings can be large; an effect the other way counts as inactive or inconclusive. Unless noted, % is set by controls: 0 for no effect and ±100 for the full control effect; potency is the fitted concentration of half-maximal effect.

SMILES	APEX1 inh	RECQ1 helicase	KAT2A inh	TDP1 inh	BLM inh	JMJD2E inh
NC(C(=O)O)C(O)c1ccc(O)c(O)c1 (stereo unspecified)	x	x	14µM*	x	u	x
S=c1nc(-c2cccc(Cl)c2)[nH][nH]1	2%	-4%	-17%	5%	2%	u
C=C1CCN(C(Cc2ccccc2)C(=O)NC2CCN(Cc3ccccc3)CC2)S(=O)(=O)c2ccccc21 (stereo unspecified)	1%	i	x	-8%	-4%	x
C=CCc1cccc2cc(C(=O)Nc3ccc(CC(=O)O)cc3)c(=O)oc12	u	-4%	-25%	50µM*	-16%	-2%
Cc1ccc(C)n1-c1cccc(C(=O)O)c1	1.8µM*	u	u	u	u	u
CC(C)(C)c1ccc(S(=O)(=O)/C=C\C#N)cc1	-1%	-10%	28µM*	19%[56.1 µM]	-6%	u
COc1cc(/C=C(\C#N)C(=O)Nc2nnc(C(F)(F)F)s2)ccc1OCc1ccc(C(F)(F)F)cc1C(F)(F)F	0%	-14%	7.9µM*	6%	-23%	x
C[C@@](Cc1ccc(O)c(O)c1)(NN)C(=O)O	0%	-3%	1%	u	-3%	3.5µM*!
Cn1ncc(S(=O)(=O)Cc2ccccc2)c(Br)c1=O	x	x	-20%	x	x	x
Cc1nc(CC(=O)c2ccc(O)cc2O)cs1	2%	-13%	1%	-2%	2%	-2%
CC[C@]1(O)C[C@@H]2CN(CCc3c([nH]c4ccccc34)[C@](C(=O)OC)(c3cc4c(cc3OC)N(C=O)[C@H]3[C@@](O)(C(=O)OC)[C@H](C(=O)OC)[C@@]5(CC)C=CCN6CC[C@]43[C@H]65)C2)C1	0%	-26%	-3%	13%[56.1 µM]	-12%	-20%
COc1cccc(-c2cncnc2-n2ccnc2)c1	0%	-10%	-14%	x	-3%	u
NNC(=O)c1ccc(CSc2n[nH]c(=O)[nH]c2=O)cc1	u	-26%	-19%	45µM*	-15%	-19%
C#CCOCCOCCOCCNc1nc(N2CCN(C(=O)[C@H](CCC(=O)O)n3cc(C(N)CO)nn3)CC2)nc(N2CCN(C(=O)[C@H](CCC(=O)O)n3cc(C(N)CC(C)C)nn3)CC2)n1 (stereo partly specified)	u	-15%	2%	u	-7%	22µM*
COc1ccc(/C=C2\SC(=O)N(CCCC(=O)Nc3ccc(C(=O)O)cc3)C2=O)cc1OC	1%	x	-32%	1%	-8%	x
CCc1nnc(NS(=O)(=O)c2ccc(NC(=S)NC(=O)/C=C/c3ccc(OC)cc3)cc2)s1	2%	3%	1%	1%	u	-8%
Cc1noc(C)c1S(=O)(=O)N(C)C[C@H]1Oc2c(cccc2N(C)C)C(=O)N([C@H](C)CO)C[C@@H]1C	9%	x	-3%	100µM*	x	x
Cc1nc2cc(C)c(C)cc2s1	-4%	-1%	-4%	5%	-3%	9%
COc1cc(/C=C2/SC(=S)N(c3c(C)n(C)n(-c4ccccc4)c3=O)C2=O)ccc1O	-10%	22µM*	-5%	4%	-9%	5%
Cn1cc(/C=N/NC(=O)c2cc3cc(Br)ccc3o2)c2ccccc21	3%	i	1%	x	-2%	-2%
C/C(=N\NC(=O)c1ccncc1)c1cc2ccccc2oc1=O	2%	-4%	-11%	5%	1%	14µM*
O=C(O)C1Nc2c(cccc2C(F)(F)F)C2C=CCC12 (stereo unspecified)	17µM*	x	u	x	-7%	x
O=[N+]([O-])c1ccc(-c2cnc3ccccc3n2)cc1	-5%	x	-27%	x	-1%	x
O=C(CN1CCCc2ccccc21)N/N=C/c1ccc(O)cc1O	-3%	i	-2%	6%	0%	25µM*
O=C(Nc1ccc2oc(-c3ccccc3F)nc2c1)c1ccc([N+](=O)[O-])o1	2.7µM*	x	-5%	x	-16%	x
SMILES	APEX1 inh	RECQ1 helicase	KAT2A inh	TDP1 inh	BLM inh	JMJD2E inh
O=C(CSc1ncnc2sc3c(c12)CCCC3)c1ccccc1	0%	-1%	-3%	u	-1%	-14%
CCOc1ccc(NC(=O)c2cccc(-n3cccc3)c2)cc1S(=O)(=O)N1CCOCC1	1.3µM*	x	u	0.79µM*	x	x
COc1ccc(S(=O)(=O)/N=C2/NC(=O)/C(=C\c3ccco3)S2)cc1	6%	-4%	-18%	1%	6%	0%
CC(C)C[C@@H](/C=C/S(C)(=O)=O)NC(=O)[C@H](CC(C)C)NC(=O)[C@H](CC(C)C)NC(=O)OCc1ccccc1	2%	-6%	7%	6%	x	x
O=S(=O)(c1ccc(NC(=S)Nc2ccccc2)cc1)N1CCOCC1	4%	-1%	-1%	-5%	-2%	-20%
COC(=O)c1cnn2c(C)c(Cc3cccc(F)c3)c(C)nc12	-2%	0%	-4%	-3%	1%	3.5µM*
O=C(NCCc1ccc(F)cc1)C1CCCO1 (stereo unspecified)	150µM*	x	-4%	x	-29%	x
CC(=O)Nc1ccc(NC2=C/C(=N/S(=O)(=O)c3cccs3)c3ccccc3C2=O)cc1	7%	12%	-4%	6%	22µM*	43%
CCOC(=O)N1CCN(Cc2nc3cc(NC(=O)c4ccc(F)cc4)ccc3n2C(C)C)CC1	x	x	-8%	2%	-7%	x
Oc1ccc(-c2nc(=S)[nH][nH]2)cc1	4%	10%	-23%	-5%	1%	0%
CC(=O)Nc1c(S(=O)(=O)c2ccccc2)c2nc3ccccc3nc2n1Cc1ccccc1	-9%	-4%	-7%	2%	-3%	u
CC1=NN(c2ccccc2)C(=O)/C1=C\c1ccc(Br)s1	-9%	-14%	0%	9%	-4%	3.2µM*
CC(C)C[C@@H](CC(=O)N[C@H](CC(=O)N[C@@H]1CCCC[C@H]1C(=O)N[C@H](CC(=O)N[C@@H](CCC(=O)O)CC(=O)O)Cc1c[nH]c2ccccc12)C(C)C)NC(=O)[C@@H]1CCCC[C@H]1N	-4%	-7%	x	11%	7.1µM*	-7%
Oc1ccc(/C=N/Nc2ncnc3c2ncn3Cc2ccccc2)cc1O	u	-19%	-23%	11%	-18%	10µM*
N#C/C(=C/c1ccc(O)c(O)c1)C(=O)OC/C=C/c1ccccc1	u	u	14µM*	22%	x	x
OCCCNc1c2ccccc2nc2ccccc12	17µM*	x	3%	x	131%	x
CC1=C(C(=O)OC(C)C)C(c2ccc(N(C)C)cc2)C2=C(CC(C)(C)CC2=O)N1 (stereo unspecified)	20%	i	-15%	9%	-2%	14µM*
